# DT40 TDP1 no CPT: qHTS for Inhibitors of human tyrosyl-DNA phosphodiesterase 1 (TDP1): qHTS in cells in absence of CPT | DT40 Tdp1-/- hTDP1 cells, no CPT, ATP luminescence, 48 h | Potency, µM (top dose mostly 46.2 µM), for the others: top-dose activity change, negative = growth inhibition, hits mostly inhibitors | 420,000 tested, 15% active | AID 686978, 2013; also: potency is read from the fitted curve at half-maximal effect; nearly all actives have a fitted effect of over 55% in size
#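 DT40 Tdp1-/-;hTDP1 cells, no CPT (DMSO vehicle only), 400 cells/well; compounds pin-transferred; ≥48 hr, 37 °C; CellTiter-Glo 30 min RT dark, luminescence read.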
# HT1080NT lethal: kills 2HG-producing HT-1080-NT fibrosarcoma cells; HT-1080-NT fibrosarcoma viability, CellTiter-Glo ATP luminescence, 48 h; Potency, µM (top dose mostly 46.1 µM), for inactives: top-dose activity, negative = less viability, usual class: cytotoxic; 360,000 tested, 1.6% active; AID 686970;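 also: NT is the 2HG producing partner of a matched IDH1 knockdown line; potency is read from the fitted curve at half-maximal effect; 0% = DMSO-treated cells and -100% = media-only wells without cells; nearly all actives have a fitted effect of over 55% in size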
#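 Read-out is CellTiter-Glo luminescence after 10 minutes at room temperature, following 48 hours' compound treatment of HT-1080-NT cells (750 cells/well, RPMI, 5% FBS, 37 degrees C).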
# TDP1 cell CPT: growth inhibition of DT40 Tdp1-/-;hTDP1 cells with camptothecin (screen for TDP1 inhibitors); chicken DT40 Tdp1-/-;hTDP1 cells + 20 nM CPT, ATP luminescence, 48 h; Potency, µM (top dose mostly 46.2 µM), for the others: at the highest dose activity change, negative = growth inhibition, actives largely listed as inhibitors; 420,000 tested, 12% active; AID 686979; also: potency is read from the fitted curve at half-maximal effect; nearly all actives have a fitted effect of over 55% in size
#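 Chicken DT40 Tdp1-/- cells stably complemented with human TDP1 were seeded at 400 cells/well in medium containing 20 nM camptothecin, exposed to pin-transferred compounds, and grown at 37 °C for at least 48 hr. Viability was read as ATP luminescence.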
# IL1B secr inh: inflammasome signaling inhibition, IL-1 beta readout; THP-1 LPS/ATP IL-1B secretion, AlphaLISA, 16 h; hits give low values; activity change, % at 57.5 µM; 360,000 tested, 4.7% active; in the data active = activity change below about -50%; inconclusive = mostly about -30% to -49%
#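 THP-1 cells pretreated 1 hr with compounds (up to 57.5 uM final), then stimulated with LPS (250 ng/mL final) plus ATP (1.25 mM final); secreted IL-1B measured by AlphaLISA after 16 hr, decreased signal indicating inhibition.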
# HT1080 IDH1KD tx: toxicity to HT-1080 IDH1 knockdown cells (counter line); HT-1080 IDH1 knockdown viability, ATP luminescence, 48 h; Potency, µM (highest dose often 46.1 µM), inactives show top-dose activity, negative = toxicity, usual class: cytotoxic; 360,000 tested, 2% active; AID 686971;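 also: potency is read from the fitted curve at half-maximal effect; 0% = DMSO wells and -100% = cell-free medium wells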
#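 Using the IDH1-knockdown HT-1080 line run in the same batch and compound series as the NT line, viability after 48 h at 37 °C was determined by CellTiter-Glo luminescence and expressed as % activity.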
# * = called active by the depositor; ? = inconclusive; . = no result given. Most compounds without a hit are left out; they make up all but 19% or so of the library. Unless noted, calls follow the shape of the dose curve; as a rule, active = well fitted curve in the direction sought with a large enough effect; inconclusive = small, poorly fitted or top-dose-only effect, or another doubt; inactive = no such curve, though single readings can be large; an effect the other way counts as inactive or inconclusive. Unless noted, % is scaled to controls: 0 for no effect and ±100 for the full control effect.
SMILES,DT40 TDP1 no CPT,HT1080NT lethal,TDP1 cell CPT,IL1B secr inh,HT1080 IDH1KD tx
N#Cc1cnn(-c2cc(Cl)ccc2Cl)c1N,-18%,13%,-9%,10,-4%
Cc1cc(C)n2nc(/C(C#N)=C/c3ccccn3)c(C#N)c2n1,9.2µM*,-11%,?,-98*,-9%
CCCCn1c(N)c(N(CCC(C)C)C(=O)C2=NN(c3cc(C)ccc3C)C(=O)CC2)c(=O)[nH]c1=O,-2%,11%,2%,-4,14%
O=C(CC1N=C2c3ccccc3N=C(SCc3ccccc3F)N2C1=O)NCc1cccs1 (configuration not stated),18µM*,.,?,.,.
CN1C(=O)CC(N2CCN(c3ccccc3)CC2)C1=O (configuration not stated),0%,9%,2%,-19,10%
COC(=O)c1ccc(OCC(=O)NCCC2=CCCCC2)c(OC)c1,23µM*,-6%,?,-27,9%
Cc1cccc(OCCN2CSC(=S)N(C)C2)c1,3.3µM*,18µM*,4.6µM*,-96*,?
COc1cc(NC(=O)CSc2nc3nc(C)c(Cc4ccccc4)c(C)n3n2)cc(OC)c1,8.2µM*,.,21µM*,.,.
CCN(CC)S(=O)(=O)c1cccc(C(=O)c2c(C)cc3ccccn23)c1,21µM*,0%,?,1,-14%
COc1cc(-c2ccno2)ccc1S(=O)(=O)N1CCN(c2cccc(Cl)c2)CC1,?,.,23µM*,.,.
CCCCCNC(=O)N[C@H](C(=O)O)C(C)C,0%,8%,3%,12,13%
OCC1(CCc2ccccc2)CCCN(CCCc2ccccc2)C1 (configuration not stated),?,-10%,?,-73*,?
Cc1ccc(-n2c(C)cc(/C=N/Nc3ccc([N+](=O)[O-])cn3)c2C)cc1,-26%,-17%,-16%,-11,-5%
COCCN1CN(S(=O)(=O)c2ccccc2)c2nc3ccccc3nc21,-27%,-11%,-16%,-6,-9%
Nc1nc(/C=C/c2cccnc2)nc(-c2ccccc2O)n1,9.2µM*,1%,2.9µM*,-60*,-13%
CSc1cccc(CN2CCCC(C(=O)Nc3cccc(-n4cccn4)c3)C2)c1 (configuration not stated),?,-11%,?,-66*,-8%
Cc1ccc2c(c1)cc(CN(C)Cc1nc(C)cs1)c(=O)n2C,-20%,.,0%,.,.
O=C(Nc1nccs1)Oc1ccccc1,-11%,0%,-2%,17,4%
Cc1c(-c2ccc(OCCN3CCOCC3)cc2)c(=O)oc2ccc3ccccc3c12,-17%,18%,3%,15,6%
Cc1cc(NC(=O)CCC(=O)N(c2ccccc2)C(C(=O)NC2CCCC2)c2ccccc2F)no1 (configuration not stated),?,-19%,-24%,-13,0%
COc1ccc(/C=N/OCC(=O)Nc2nc3ccccc3s2)cc1,4%,6%,9%,12,1%
Cc1ccc(C)c(NC(=O)Cn2nnc(C(=O)NCc3ccco3)c2N)c1,1.2µM*,?,1.3µM*,13,?
O=[N+]([O-])c1ccc(Nc2nc(Cl)nc(NCCO)n2)cc1,-14%,-4%,7%,36,-2%
O=C(COC(=O)/C=C/c1ccc2ccccc2n1)NNC(=O)c1ccc([N+](=O)[O-])cc1,-9%,14%,10%,-53*,9%
COc1ccc(C)cc1N1CC(C(=O)Nc2cccc(C(=O)NC3CC3)c2)CC1=O (configuration not stated),-5%,1%,?,-2,11%
SMILES,DT40 TDP1 no CPT,HT1080NT lethal,TDP1 cell CPT,IL1B secr inh,HT1080 IDH1KD tx
COc1cc(OC)cc(C(=O)NCCc2csc(-c3ccc(C(F)(F)F)cc3)n2)c1,18µM*,.,?,.,.
Cc1c(Cl)c(=O)oc2cc(OCC(=O)N3CCCC(C)C3)ccc12 (configuration not stated),?,0%,?,-10,-12%
COC(=O)c1ccccc1NC(=O)C(C)c1ccc([N+](=O)[O-])cc1 (configuration not stated),-12%,-1%,?,38,0%
CC1CCCC(C)N1C(=O)CSc1nnc(COc2cccc3cccnc23)o1 (configuration not stated),?,15%,-26%,-4,12%
CN(C)S(=O)(=O)c1ccc(SCC(=O)N2CC(=O)Nc3ccccc32)nc1,-8%,1%,?,16,4%
COc1ccc(CCNC(=O)CSc2nc(C)nc3c2c(=O)n(C)c(=O)n3C)cc1OC,0%,4%,4%,-9,0%
COc1ccc(C(=O)/C=C/c2ccccc2)c(O)c1,23µM*,-27%,?,-99*,-23%
O=C(NC1CCCCC1)C(c1ccccc1F)N(C(=O)c1csnn1)C1CCCC1 (configuration not stated),?,14%,?,-21,7%
CCO[C@@H]1c2c(ccc3ccc(=O)oc23)OC(C)(C)[C@@H]1O,-7%,-1%,-1%,-2,3%
CCOC(=O)c1ccc(N2CCCCC2)c(NS(=O)(=O)c2ccc(C)cc2)c1,21µM*,?,?,60,?
C1=CC2=NC34CCCCC3CC3=C(CCCC3)N4C2=CC1=NC1CCCCC1 (configuration not stated),5.2µM*,-12%,5.2µM*,-98*,?
O=C(CCC1N=C2c3ccccc3N=C(SCC(=O)Nc3ccc(F)cc3)N2C1=O)NCc1ccco1 (configuration not stated),?,.,0%,.,.
CC(Oc1ccc(Cl)cc1Cl)c1ccnc(N)n1 (configuration not stated),6%,-28%,6%,-56*,?
CCOC(=O)C1C(=O)CC(C)(O)C(C(=O)OCC)C1c1ccco1 (configuration not stated),21µM*,-1%,18µM*,7,-6%
CN1CCN(C(=O)C(=O)Nc2c3c(nn2-c2ccc(F)cc2)CSC3)CC1,-3%,.,2%,.,.
Cc1ccc(C(=O)Nc2cccc(OCc3cc(=O)n4c5c(sc4n3)CCCC5)c2)cc1,-15%,.,-16%,.,.
C(=Nc1cccnc1)c1ccnc2ccccc12,1.8µM*,.,2µM*,.,.
